LEDGF integ inh = blocks HIV-1 LEDGF/p75-dependent DNA integration; TR-FRET IN-LEDGF/p75 DNA integration, Eu/Cy5; inhibition, % at 3.7 µM; 370,000 tested, 0.64% active;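 active means inhibition above the screen-wide mean plus 3 SD, cut at about 13% in these data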;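 further: signal is the Cy5 over europium emission ratio at 671 and 618 nm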
DNMT1 block = DNMT1 (human) enzyme inhibition. P26358. DNMT1 molecular beacon, Hinp1I cleavage, fluorescence. inhibition (reported as % activation of signal), % at 10 µM. 360,000 tested, 0.83% active; in the data active means inhibition above about 50%
UHRF1 binding = blocks human UHRF1 binding to methylated DNA | 370,000 tested, 0.75% active | inhibition, % at 4.4 µM | UHRF1 binding to methylated oligo, TR-FRET | Q96T88; in the data active means inhibition above about 21%;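 further: UHRF1 SRA domain binding a hemimethylated CpG hairpin DNA probe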
MBD2 inh = blocks human MBD2 binding to methylated DNA; Q9UBB5; TR-FRET, MBD2 binding to methylated oligonucleotide; inhibition, % at 4.4 µM; 370,000 tested, 0.31% active; in the data active means inhibition above about 13%
Target sequence (Q9UBB5 whole entry, looked up): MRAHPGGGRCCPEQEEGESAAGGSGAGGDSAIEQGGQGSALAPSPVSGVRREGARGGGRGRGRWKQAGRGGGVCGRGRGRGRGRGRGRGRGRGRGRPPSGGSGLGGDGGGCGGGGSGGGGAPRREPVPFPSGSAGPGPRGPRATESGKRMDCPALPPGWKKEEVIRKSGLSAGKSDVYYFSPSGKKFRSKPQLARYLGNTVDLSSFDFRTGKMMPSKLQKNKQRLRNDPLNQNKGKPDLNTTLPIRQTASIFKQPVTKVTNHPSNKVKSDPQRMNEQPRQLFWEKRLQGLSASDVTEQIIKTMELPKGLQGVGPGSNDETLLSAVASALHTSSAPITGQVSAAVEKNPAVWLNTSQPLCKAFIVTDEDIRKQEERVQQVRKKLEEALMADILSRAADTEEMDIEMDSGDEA
PG9 Ab binder = binds the HIV-1 gp120 antibody PG9; 360,000 tested, 0.43% active; inhibition, % at 6.7 µM; TR-FRET gp120-PG9 antibody binding; in the data active means inhibition above about 8.5%
rCAG RNA binder = binds r(CAG) RNA repeats; inhibition, % at 3 µM; AID 651821; r(CAG) RNA repeat, TO-PRO-1 dye displacement fluorescence; 370,000 tested, 1.3% active;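 active means inhibition above the plate cutoff, the mean of all test compounds on that plate plus 3 SD, cut at about 35% in these data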;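 further: higher means more dye released from RNA so lower well fluorescence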
Large screens that a line does not name were inactive. Only some compounds are listed: those with a hit (about 3.5% of all), similar ones and a draw of the others.

COC(=O)[C@H]1C[C@@]2(O)CN(S(=O)(=O)c3ccc(C)cc3)C[C@@]2(OC(=O)NCc2ccccc2)C[C@H]1C(=O)OC	none
CC(C)(C)OC(=O)Nc1ccccc1-n1nnnc1C(C(=O)c1ccc(F)cc1)N1CCOCC1 (stereo not given)	none (no result: DNMT1 block)
Cc1nnc(NC(=O)c2ccc3ccccc3c2)s1	none
COc1ccccc1NS(=O)(=O)c1cccc(NC(=O)c2sc3ccccc3c2Cl)c1	UHRF1 binding 25.9
Cc1nnc(SCC(=O)Nc2sc3c(c2C#N)CCCC3)[nH]c1=O	none
COc1cccc(NC(=O)CN(C)C(=O)CNC(=O)c2sc3ccccc3c2Cl)c1	UHRF1 binding 21.3
O=Cc1ccc(OCc2cn(CC(=O)c3ccc(O)cc3)nn2)cc1	none
O=C(/C=C1\SC(=O)NC1=O)Nc1ccc(C(=O)O)cc1	none
CN(CCOc1ccccc1)CC(=O)Nc1ccc(S(=O)(=O)N2CCCC2)cc1	UHRF1 binding 25
Cc1ccccc1CN1[C@@H](C)[C@H](c2ccccc2)Oc2cccc(NCCc3ccccc3)c2S1(=O)=O	UHRF1 binding 21 (no result: DNMT1 block)
O=C(CSc1nc2ccccc2nc1SCC(=O)N1CCCCC1)N1CCCCC1	PG9 Ab binder 22
C#CCCN([C@H](C(=O)OC)C(C)C)S(=O)(=O)c1ccccc1Br	none (no result: DNMT1 block, PG9 Ab binder)
Cc1ccc(S(=O)(=O)NCc2ccccn2)cc1C	UHRF1 binding 23.0
COc1ccc(CCNS(=O)(=O)c2cc3c4c(c2)CC(=O)N4CCC3)cc1	UHRF1 binding 26
O=C(c1ccccc1Cc1ccccc1)N1CCN(S(=O)(=O)c2ccccc2Br)CC1	none
C/C(=N\NC(=O)c1cc(-c2cccc([N+](=O)[O-])c2)n[nH]1)c1ccc(F)cc1	none
CCOC(=O)Cc1csc(NC(=O)CSc2nnc3ccccn23)n1	UHRF1 binding 32.5
Cc1ccc(-c2cc(-c3nnc(SCC(=O)N4c5ccccc5Sc5ccc(Cl)cc54)n3N)[nH]n2)cc1	none (no result: DNMT1 block, PG9 Ab binder)
Cc1ccc(C)c(-c2cc(C(=O)NC3CC3)c3ccccc3n2)c1	none
O=C(Cn1cc(COc2ccc(C(=O)c3ccccc3)cc2)nn1)c1ccc(O)cc1	UHRF1 binding 22
O=C(Nc1ccc(N2CCOCC2)cc1)c1ccc2nc(-c3ccco3)c(-c3ccco3)nc2c1	none
CCCCn1c(N)c(N(C(=O)CSc2nncn2-c2ccccc2)C2CCCC2)c(=O)[nH]c1=O	none
Cc1cc(O)c(C=O)c2c1C(=O)Oc1c(CO)c(O)c3c(c1O2)C(O)OC3=O (stereo not given)	DNMT1 block 57 (no result: LEDGF integ inh, UHRF1 binding, MBD2 inh, PG9 Ab binder, rCAG RNA binder)
Cc1ccc(CSc2nc3c(c(=O)[nH]2)CCC3)cc1	UHRF1 binding 57.7
CN(C)C(=O)c1ccc(NC(=O)c2cc(-c3ccco3)nc3ccccc23)cc1	DNMT1 block 50
COc1ccccc1-c1ccc(SCc2cccc(F)c2)nn1	UHRF1 binding 58
CCOC(=O)/C=c1\s/c(=C\c2ccc(-c3ccccc3)cc2)c(=O)n1CC(=O)NCc1ccc2c(c1)OCO2	none
O=C1NC(=S)SC1=C1CCCC1	UHRF1 binding 21
O=C(CCN1C(=O)/C(=C/C=C/c2ccccc2)SC1=S)Nc1nccs1	none
O=c1ccc(-c2ccc(S(=O)(=O)N3CCN(c4cccc(Cl)c4)CC3)o2)n[nH]1	none
C[C@H](CS)C(=O)N1CCC[C@H]1C(=O)O	LEDGF integ inh 84.3
COc1ccc(/C=N/n2c(-c3ccc(C)cc3)n[nH]c2=S)cc1OC	none
COC(=O)[C@]12C[C@H](CC(=O)N3CCN(C(=O)C4CC4)CC3)C(=O)N(Cc3ccco3)C1=C[C@H](C1CCCC1)O[C@@H]2C	none (no result: DNMT1 block, PG9 Ab binder)
CNC(=S)Nc1cc(OC)c(NC(=O)c2ccco2)cc1OC	UHRF1 binding 43
Cc1ccc(NC(=O)CN2CCN(Cc3ccccc3)CC2)cc1F	none
COC(=O)CSc1nc(SC)nc2c1sc1nc(-c3ccco3)c3c(c12)CC(C)(C)OC3	UHRF1 binding 24
COc1cc2cc(C(=O)NCCc3ccccc3)[nH]c2cc1OC	none
O=C(O)CN1C(=O)/C(=C/c2cccc(Cl)c2)Oc2ccccc21	rCAG RNA binder 52.2
C#CCOCCOCCOCCNc1nc(N2CCN(C(=O)[C@H](CCC(=O)O)n3cc([C@@H](N)CCCCN)nn3)CC2)nc(N2CCN(C(=O)[C@H](CCCCN)n3cc([C@@H](N)CC(N)=O)nn3)CC2)n1	UHRF1 binding 48
CC(C)n1nc(C(=O)Nc2nc3ccccc3[nH]2)c2ccccc2c1=O	UHRF1 binding 98
O=C(N/N=C/c1ccco1)c1cccc(N2Cc3ccccc3C2)c1	DNMT1 block 80, rCAG RNA binder 37
CCOc1ccccc1NC(=O)COC(=O)COc1c(Cl)cc(Cl)c2ccc(C)nc12	UHRF1 binding 37
CCCC/C=C1\CCc2c([nH]c3ccccc23)C1=O	UHRF1 binding 24
O=C(Nc1nccs1)c1cccc(N2C(=O)c3cccc4c([N+](=O)[O-])ccc(c34)C2=O)c1	DNMT1 block 78
O=C(CCc1ccccc1)N[C@H]1[C@@H](OC(=O)c2cccnc2)CCC[C@@]12C(=O)N(Cc1ccccc1)c1ccccc12	none (no result: DNMT1 block, PG9 Ab binder)
CC1(C(=O)Nc2ccc(F)cc2F)CCN1C(=O)CCC1CCCC1 (stereo not given)	none
CCOC(=O)c1cc(-c2ccccc2)nn1CCC#N	UHRF1 binding 44
CCCCN1CC(N2CCN(C3CCN(C)CC3)CC2)CS1(=O)=O (stereo not given)	none
Cc1ccc(S(=O)(=O)N(C)C)cc1NC(=O)COC(=O)/C=C/c1ccc(F)cc1	UHRF1 binding 35
COc1ccc(CC(=O)Nc2cc(S(=O)(=O)N3CCCCC3)ccc2OC(C)C)cc1OC	none
CCC(C)NC(=O)CCNS(=O)(=O)c1ccc(Br)cc1 (stereo not given)	UHRF1 binding 32
CCC(=O)c1ccc(OCc2ccc(C(=O)c3ccccc3)cc2)cc1	UHRF1 binding 22
O=C(/C=C/c1c(F)cccc1Cl)Nc1nc2ccccc2[nH]1	none
CCc1ccccc1NC(=O)c1ccc2nc(N3CCOCC3)sc2c1	none
O=C(COC(=O)CC1CCCC1)Nc1ccc(Cl)cc1	none
Cn1c2ccccc2c(=O)c2ccc(C#CC3(O)CCCCC3)cc21	none
CS(=O)(=O)N1CCC[C@]2(CC[C@H](CCC#N)O2)C1	none (no result: DNMT1 block, PG9 Ab binder)
CCc1nnc(NC(=O)CSc2nc(C3CCCCC3)nc3ccccc23)s1	PG9 Ab binder 15.6
O=C(NC1CC1)c1cc(-c2ccco2)nc2ccccc12	DNMT1 block 90 (no result: LEDGF integ inh, UHRF1 binding, MBD2 inh, PG9 Ab binder, rCAG RNA binder)
Nc1c(S(=O)(=O)c2cccs2)c2nc3ccccc3nc2n1Cc1ccccc1	none
Cc1nn(CCC(=O)NNC(=O)Nc2ccccc2F)c(C)c1[N+](=O)[O-]	none (no result: DNMT1 block, PG9 Ab binder)
